AGP1-GFP MLPCN – yeast TOR pathway AGP1-GFP modulation; S. cerevisiae AGP1-GFP multiplex flow cytometry, 3 h; GFP as percent of DMSO wells; GFP response vs DMSO, % at 10 µM; actives 0.02% (n = 320,000); AID 2066;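 active means GFP response relative to DMSO above a set limit, near screen average plus 3 SD, cut at about 150% in these data; inconclusive means fewer than 70 cells counted for the yeast strain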;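 further: median GFP channel fluorescence of the gated AGP1 strain per well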
LAP4 TOR yeast – modulators of TOR pathway LAP4-GFP in S. cerevisiae; AID 2023; GFP response vs DMSO, % at 10 µM; actives 0.34% (n = 320,000); S. cerevisiae LAP4-GFP multiplex, flow cytometry GFP, 3 h; median GFP as percent of DMSO wells;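 active means GFP response vs DMSO above a set limit, about the screen mean plus 3 SD, cut at about 150% in these data; inconclusive means under 70 cell events counted for the yeast strain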
MEP2 TOR yeast – alters MEP2-GFP fluorescence in TOR pathway yeast screen; AID 2016; GFP response vs DMSO, % at 10 µM; actives 0.51% (n = 330,000); S. cerevisiae MEP2-GFP strain, flow cytometry GFP, 3 h; 100% = DMSO control level;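 active means GFP response versus DMSO above a set limit, roughly screen mean plus 3 SD, cut at about 180% in these data; inconclusive means fewer than 70 cells counted for a yeast strain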;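 further: median GFP fluorescence of the barcode-gated MEP2-GFP cells per well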
RPL19A TOR yeast – modulators of TOR pathway RPL19A-GFP in S. cerevisiae; percent response vs DMSO, % at 10 µM; S. cerevisiae RPL19A-GFP strain, flow cytometry, 3 h; hits give low values; actives 0.3% (n = 330,000); AID 2025;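 active means percent response vs DMSO below 50%; inconclusive means fewer than 70 events counted for the yeast strain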;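 further: median channel GFP fluorescence of the barcoded RPL19A-GFP strain; ratio of sample median GFP to plate DMSO average so 100% = DMSO; lower means less RPL19A-GFP as with rapamycin TOR inhibition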
CIT2-GFP yeast – yeast TOR pathway CIT2-GFP modulation. actives 0.065% (n = 320,000). GFP response vs DMSO, % at 10 µM. AID 2029. S. cerevisiae CIT2-GFP strain, flow cytometry, 3 h; 100 means same as DMSO wells;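 active means GFP response relative to DMSO above a set limit, near the screen mean plus 3 SD, cut at about 150% in these data; inconclusive means Fewer than 70 cells measured for a yeast strain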;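 further: ratio of well median GFP fluorescence to mean of DMSO wells on the plate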
* marks the source's active call; other numbers are inactive results; ? = inconclusive; . = no result given; + = active, no number; [ ] = dose if it differs, or a comment. Hits are enriched below; roughly 0.89% of the tested compounds scored in any of these assays.

SMILES	AGP1-GFP MLPCN	LAP4 TOR yeast	MEP2 TOR yeast	RPL19A TOR yeast	CIT2-GFP yeast
COCCNC(=O)C1c2ccccc2C(=O)N(CCOC)C1c1ccc(F)cc1 (stereo not given)	96	102	100	99	97
CC(=O)c1cc2c(cc1NC(=O)CSc1nc3ccccc3o1)OCO2	.	93	292*[may fluoresce violet]	41*[may fluoresce violet]	?
Clc1ccc(Oc2nc3ccccc3n3cccc23)cc1	.	112	232*[may fluoresce violet]	64	?
O=[N+]([O-])c1ccc(O)c(/C=N/n2cnc3ccccc32)c1	?	95	184*[may fluoresce violet]	51	?
COc1cc(/C=C2\CC/C(=C\c3cc(OC)c(OC)c(OC)c3)C2=O)cc(OC)c1OC	104	98	98	104	103
Cc1[nH]nc2c1C(c1c[nH]c3ccccc13)C(C#N)=C(N)O2 (stereo not given)	92	95	94	99	94
O=C(CCc1ccccc1)Nc1ncn[nH]1	108	100	99	103	109
c1ccc2c(NCC3CCCO3)nc(N3CCOCC3)nc2c1 (stereo not given)	?	78	237*[may fluoresce violet]	22*[may fluoresce violet]	?
CCN(C(C)=O)c1ccc(Oc2nc(OC)cc(OC)n2)cc1	98	92	97	100	101
Cc1cccn2c(=O)c3cc(C(=O)NCc4ccco4)c(=N)n(CCc4ccccc4)c3nc12	29	97	126	83	92
Cc1cccc(NC(=O)CS(=O)(=O)c2cn(CC(=O)N3CCOCC3)c3ccccc23)c1	?	70	187*[may fluoresce violet]	43*[may fluoresce violet]	?
CCn1nnc(NC(=O)C(C)Oc2ccc(Cl)cc2Cl)n1 (stereo not given)	106	108	102	99	105
COc1ccc(-c2[nH]ncc2N=Nc2cc(C)cc(C)c2)cc1	95	94	98	98	87
Cc1nc2cc(NC(=O)N3CCCCC3)ccc2n1C	?	92	371*[may fluoresce violet]	41*[may fluoresce violet]	?
CCN1CCN(c2c(Cl)cccc2NC(=O)c2cccs2)CC1	98	94	99	105	98
O=C(NCC1CCCO1)c1ccc(Br)c(S(=O)(=O)N2CCOCC2)c1 (stereo not given)	786*[may fluoresce green]	+[may fluoresce green]	+[may fluoresce green]	775	+[may fluoresce green]
CCOC(=O)c1oc2ccccc2c1CSc1nnnn1-c1ccc(OC)cc1	?	88	248*[may fluoresce violet]	51	?
Cc1ccc(CNc2cnccn2)cc1	103	103	104	99	99
CC(/C=C/C(=O)c1ccc(C)cc1)=C\c1ccccc1	100	92	91	94	98
Cc1ccc(C)c(OCc2cc(C(=O)NC(C)c3cnn(C)c3)no2)c1 (stereo not given)	?	82	124	25*[may fluoresce violet]	?
COc1ccccc1NS(=O)(=O)c1cccc(C(=O)NCC(c2ccco2)N(C)C)c1 (stereo not given)	?	92	?	?	?
CC(C)(C)CC(=O)Nc1ccccc1N1CCN(c2ccc(F)cc2)CC1	97	89	102	103	98
COc1cccc(CC(NC(C)=O)C(=O)NC2CCN(c3nnnn3-c3ccccc3)CC2)c1 (stereo not given)	108	98	102	100	109
C/C(CC(=O)Nc1cc(C)ccn1)=N\NC(=O)c1cccc(F)c1	14	93	183*	70	91
COc1cc(C(=O)NC(=S)Nc2nc(-c3ccc(F)cc3)cs2)cc(OC)c1OC	121	107	109	93	164*[may fluoresce green]
SMILES	AGP1-GFP MLPCN	LAP4 TOR yeast	MEP2 TOR yeast	RPL19A TOR yeast	CIT2-GFP yeast
O=C1Nc2ccccc2C1(O)c1ccccc1O (stereo not given)	?	?	?	31*[may fluoresce violet]	?
O=C(COc1ccccc1)Nc1c2c(nn1-c1ccccc1)CS(=O)C2 (stereo not given)	124	165*	91	82	90
Cc1ccc(S(=O)(=O)N(CC(=O)NCCC2=CCCCC2)Cc2ccccc2)cc1	93	95	93	94	90
O=C(CNC(=S)N(Cc1ccccc1F)C1CCCCC1)NCCCN1CCOCC1	?	86	317*[may fluoresce violet]	56	?
CC1(C(=O)N(CC(=O)NC2CCCC2)C2CCCC2)CC(=O)N=C2C=CC=CN21 (stereo not given)	100	99	98	99	96
COc1cc(-c2nnc3sc(C4CCCCC4)nn23)cc(OC)c1OC	.	107	546*[may fluoresce violet]	43*[may fluoresce violet]	?

Screens deposited in PubChem BioAssay by NMMLSC.
